Here are results for 59 molecules from PubChem BioAssay AID504332 (National Center for Advancing Translational Sciences (NCATS), 2011).

“And” between values parts separate entries of the source, which are not always exact repeats. Equal entries are not always repeated. Among all 350,000 compounds or so, about 31,000 (8.9%) were called active. Not shown: some 15% with an inconclusive outcome. The call rests on the fitted dose curve; in most records, active means well fitted inhibition curve with a large enough effect; inconclusive means small, poorly fitted or top-dose-only effect; inactive means no such curve, though single readings can be large or run the other way. For the sample, actives were picked, then their nearest neighbours and some compounds at random.
On the % scale 0 is the no-effect control and ±100 the full control effect; potency means the concentration at half of the fitted maximal effect.

Sequence of Histone-lysine N-methyltransferase EHMT2 (Homo sapiens) (Q96KQ7 913-1193 limits assumed): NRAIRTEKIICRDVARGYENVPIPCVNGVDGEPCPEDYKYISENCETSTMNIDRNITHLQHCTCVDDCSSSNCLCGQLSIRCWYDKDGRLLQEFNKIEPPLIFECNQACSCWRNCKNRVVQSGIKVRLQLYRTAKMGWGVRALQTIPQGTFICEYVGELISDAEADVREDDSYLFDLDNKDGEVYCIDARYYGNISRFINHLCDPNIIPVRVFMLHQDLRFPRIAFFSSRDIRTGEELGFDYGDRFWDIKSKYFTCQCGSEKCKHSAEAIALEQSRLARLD

The test has as its target Histone-lysine N-methyltransferase EHMT2 (Homo sapiens) (UniProt Q96KQ7). Kind of test: qHTS Assay for Inhibitors of Histone Lysine Methyltransferase G9a. Further: nearly all actives have a fitted effect of over 75% in size. Conditions: G9a H3K9 monomethylation, AlphaScreen, 2 h; series mostly up to 102 µM; activity, negative = inhibition: at the top concentration. An excerpt:
Methylated lysines, on the N-terminal tails of histone proteins serve as epigenetic markers to recruit factors that can then modify local chromatin structure to lead to functional consequences. G9a and other members of the SUV39 family of the SET domain-containing superfamily of histone lysine methyltransferases (HMT) have been identified to specifically methylate Lys9 of histone H3 (H3K9). G9a catalyzes the mono- and di-methylation of H3K9 in mammalian euchromatic regions, where the resulting H3K9me2 is indicative of transcriptional repression. […] The inhibition of G9a will result in transcriptional activation and work synergistically with DNA methyltransferase and histone deacetylase inhibitors, to kill cancer cells. This qHTS assay for identification of G9a inhibitors is a chemiluminescence based AlphaScreen (PerkinElmer). Methylation of biotinylated-histone peptide is measured through specific antibody-based detection, in conjunction with streptavidin-coated donor and anti-IgG antibody-coated acceptor beads. The method is particularly well suited for detection of inhibitors acting by the desired histone peptide competitive mechanism and is applicable to testing other HMTs. Although AlphaScreen has significant advantages with its utility in a variety of epigenetic target assays, the primary screening data provided in this deposition should be used with caution due to the prevalence of screening artifacts. An AlphaScreen counterscreen is highly recommended to be run against any putative actives to eliminate non specific artifacts. Alternatively, one can use other AlphaScreen assays in PubChem to filter out promiscuous hits. Quinn et al. A chemiluminescence-based method for identification of histone lysine methyltransferase inhibitors. Mol Biosyst 6(5): 782-8. 2010. PMID: 20567762 [2] Baell,Holloway. New substructure filters for removal of pan assay interference compounds (PAINS) from screening libraries and for their exclusion in bioassays. J Med Chem. 53(7):2719-40. 2010. PMID: 20131845 NIH Molecular Libraries Probe Production Network [MLPCN] NIH Chemical Genomics Center [NCGC] Structural Genomics Consortium (SGC) NIH Grant: 5U54 MH084681-02
To each well of a 1,536w plate, 2ul of HMT enzyme (final 20nM) were added, using a nanoliter dispenser. The G9a- and GLP-inhibitor BIX-01294 (CID: 25150857) are used as an intraplate control, with a 16-point titration in duplicate. A Kalypsys pin-tool transferred 23nl of library compound solution in DMSO to each well. Following a 15 min incubation of enzyme with compounds at room temperature, 1ul mixture of b-H3K9 peptide substrate (final 500nM) and SAM cofactor (final 20uM) were added. Reactions were allowed to proceed at room temperature for 2 hours. Methylated b-H3K9 peptide product was detected with 0.5 ug/mL rabbit polyclonal anti-monomethyl histone H3K9 antibody (Abcam Inc., Cambridge, MA) and 20 ug/mL each streptavidin-coated donor and anti-rabbit IgG acceptor AlphaScreen beads. Antibody and beads were added in a 1ul dispense, for a final volume of 4ul, and plates were incubated, protected from the light, for 10 min at room temperature. Microplates were then read on an EnVision multilabel plate reader using the 1,536 plate HTS AlphaScreen aperture (excitation time 80 ms, measurement time 240 ms).
In general terms: Quantitative high-throughput screening tests each substance at several concentrations.
On to `O=C1NC(=O)N(Cc2ccco2)C(=O)/C1=C\c1ccc(-c2ccc(F)cc2)o1`, for which the Potency is 12.6 µM (active).

For the molecule `CC(C(=O)Nc1ccc(Cl)cc1Cl)N1CC=C(c2ccccc2)CC1` (centres undefined), the “activity, negative = inhibition” value is 81.9% [at 59 µM] (inactive).

Consider `Clc1cccc(Cl)c1Cl`, for which the activity, negative = inhibition is 8.54% [at 0.501 µM] (inactive).

Consider `CC(=NCC1CCCO1)c1c(O)n(-c2ccccc2)c(=O)[nH]c1=O` (centres undefined), for which the “activity, negative = inhibition” value is 13.8% (inactive).

Turning to `COc1cc(-n2c(=S)[nH]c3ccc(C)cc3c2=O)c(Cl)cc1Cl`, the activity, negative = inhibition was 20.4% [at 12.7 µM] (inactive).

With `Cc1cc(C(=O)OCC(=O)Nc2c(F)cccc2F)c(C)n1C1CC1`, the “activity, negative = inhibition” value was 2.06% (inactive).

Regarding `CC1CCCCN1Cc1cccnc1` (centres undefined), the Potency is 6.31 µM (active).

On to `c1cc2c(cc1[C@H]1OC[C@H]3[C@@H]1CO[C@@H]3c1ccc3c(c1)OCO3)OCO2`, for which the activity, negative = inhibition is 39.6% [at 59 µM] (inactive).

For the molecule `Cc1cc2ccccn2c1C(C[N+](=O)[O-])c1c(F)cccc1Cl` (centres undefined), the Potency is 44.7 µM (active).

As to `Cn1c(O)c(C=NCCCC(=O)O)c(=O)n(C)c1=O`, the “activity, negative = inhibition” value is -19.8% (inactive).

As for `CC(C)Nc1nc(Cl)nc(NC(C)C)n1`, the “activity, negative = inhibition” value was -2.82% [at 59 µM] (inactive).

As to `CC(c1ccccc1)(c1ccccc1)c1ccncc1`, the “activity, negative = inhibition” value was 19.7% (inactive).

In the case of `O=C(NC(c1ccc(Cl)cc1)P(=O)(Oc1ccccc1)Oc1ccccc1)OCc1ccccc1` (centres undefined), the “activity, negative = inhibition” value is 7.99% [at 59 µM] (inactive).

As to `O=C(O)COc1ccccc1/C=C1\C(=O)NC(=O)N(CCC2=CCCCC2)C1=O`, the Potency was 50.1 µM (active).

Regarding `CCOC(=O)C(O)(c1ccc(N=Cc2ccccc2O)c(C)c1)C(F)(F)F` (centres undefined), the “activity, negative = inhibition” value was 14.5% (inactive).

`COP(=O)(OC)C(NC(=O)c1ccc(C)cc1)C(Cl)(Cl)Cl` (centres undefined): the “activity, negative = inhibition” value is 5.04% (inactive).

Regarding `NC[C@H](O)c1ccc(O)cc1`, the activity, negative = inhibition is 24.2% [at 21.5 µM] (inactive).

For `Cc1nn(Cc2ccccc2Cl)c(Cl)c1C(=O)OC(C(=O)NC(N)=O)C(C)C` (centres undefined), the activity, negative = inhibition is 3.99% [at 59 µM] (inactive).

In the case of `Cc1ccc(-c2cc(C(=O)N3CCC4(CC3)OCCO4)no2)cc1`, the “activity, negative = inhibition” value was -1.09% (inactive).

In the case of `CC(=O)N1CN2CN(C(C)=O)CC(C(=O)c3ccc(Br)cc3)(C2)C1`, the “activity, negative = inhibition” value was 9.55% [at 59 µM] (inactive).

As to `Oc1cc2c(cc1CN1CCN(c3ccccc3)CC1)OCO2`, the Potency is 10 µM (active).

For `O=C(N/N=C/c1c(O)n(Cc2ccccc2)c(=O)[nH]c1=O)c1ccccc1`, the activity, negative = inhibition is -11.3% [at 59 µM] (inactive).

For `O=C1NC(=O)N(CCc2ccc(F)cc2)C(=O)/C1=C/C=C/c1ccccc1`, the Potency was 70.8 µM (active).

For `Cn1c(O)c(C=NCCN2CCNCC2)c(=O)n(C)c1=O`, the “activity, negative = inhibition” value was -6.35% [at 59 µM] (inactive).

Regarding `CN1CCN(Cc2ccccc2C(F)(F)F)CC1`, the “activity, negative = inhibition” value is -12.5% [at 59 µM] (inactive).

For `C[C@]12CC[C@H](O)C[C@@H]1CC[C@H]1[C@H]2CC[C@]2(C)C(=O)CC[C@@H]12`, the activity, negative = inhibition was 13.5% [at 21.5 µM] (inactive) and 22.6% [at 21.5 µM] (inactive) and 16.7% [at 21.5 µM] (inactive).

Regarding `CCOC(=O)c1c(N)n(CCN2CCOCC2)c2nc3ccccc3nc12`, the “activity, negative = inhibition” value was 0.945% (inactive).

For the molecule `CC(C)C(N)C(=O)OCCOCn1cnc2c(=O)[nH]c(N)nc21` (centres undefined), the “activity, negative = inhibition” value was -19.5% [at 2.33 µM] (inactive).

Turning to `CN1CCC(OC(=O)c2cccc(F)c2)CC1`, the “activity, negative = inhibition” value was -16% (inactive).

Take `Cc1cc(=O)oc2c(C)c(OCC(=O)N3CCN(Cc4ccc5c(c4)OCO5)CC3)ccc12`: the “activity, negative = inhibition” value was 12.7% (inactive).

As to `O=[N+]([O-])c1cnc2ccc3ccccc3c2c1`, the Potency is 50.1 µM (active).

With `CC1=C(C(=O)Nc2ccccc2)S(=O)(=O)CCO1`, the “activity, negative = inhibition” value was 2.61% (inactive).

As to `CCOP(=O)(OCC)C(O)c1ccc(OC)cc1OC` (centres undefined), the “activity, negative = inhibition” value was 7.49% [at 59 µM] (inactive).

Take `CC(=O)NC(=O)NC(C)Cc1ccccc1` (centres undefined): the “activity, negative = inhibition” value is 4.15% (inactive).

With `O=C(OCC1O[C@@H](OC(=O)c2cc(O)c(O)c(O)c2)[C@@H](OC(=O)c2cc(O)c(O)c(O)c2)[C@@H](OC(=O)c2cc(O)c(O)c(O)c2)[C@@H]1OC(=O)c1cc(O)c(O)c(O)c1)c1cc(O)c(O)c(O)c1` (some centres undefined), the Potency was 50.1 µM (active).

Regarding `CN1CCCC(=C(c2cccs2)c2cccs2)C1`, the “activity, negative = inhibition” value is -17.6% [at 12.7 µM] (inactive).

Consider `CC(=O)N(C1=NCCCS1)c1ccccc1F`, for which the “activity, negative = inhibition” value was 1.9% (inactive).

`O=C(c1ccccc1[N+](=O)[O-])N1CCC2(CC1)OCCO2`: the “activity, negative = inhibition” value was -1.06% (inactive).

For the molecule `CC(=O)c1ccc(-c2ccc(Cn3c(C)nc4cc(N)c(C)nc43)cc2)cc1`, the Potency is 15.8 µM (active).

For `CCOC(=O)C1CCN(Cc2coc3ccc(Cl)cc3c2=O)CC1`, the Potency was 3.16 µM (active).

For the molecule `CCN1c2nc3c(C)cccn3c(=O)c2CC2(C(=O)N(C)C(=O)N(C)C2=O)C1C` (centres undefined), the “activity, negative = inhibition” value is 7.48% [at 12.7 µM] (inactive).

Consider `CCN1C[C@]2(C)CC[C@H](O)[C@@]34[C@@H]5CC6[C@@H](OC)C[C@@](O)([C@@H]5[C@@H]6O)[C@H](C[C@@H]23)[C@H]14`, for which the activity, negative = inhibition is 28.6% [at 21.5 µM] (inactive).

In the case of `CN(C)P(=S)(Nc1ccccc1)C(Cl)(Cl)Cl` (centres undefined), the “activity, negative = inhibition” value is 6.12% (inactive).

On to `Cc1cccc(-n2c(C)nc3cc(C(=O)N4CCC5(CC4)OCCO5)ccc32)c1`, for which the “activity, negative = inhibition” value is -27.9% (inactive).

With `COc1cc2c(cc1OC)[C@@H]1C(=O)c3ccc(O)c(CC=C(C)C)c3OC1CO2` (some centres undefined), the “activity, negative = inhibition” value is -32.8% [at 2.33 µM] (inactive).

As to `O=C(Nc1cccc(OC(=O)N2CCCCC2)c1)N1CCOCC1`, the “activity, negative = inhibition” value is 47.6% (inactive).

On to `CC(Cc1cccs1)NCc1ccc(Cl)cc1` (centres undefined), for which the “activity, negative = inhibition” value is -3.26% (inactive).

Consider `CCC(=O)CC(c1ccc([N+](=O)[O-])cc1)c1c(O)c2ccccc2oc1=O` (centres undefined), for which the “activity, negative = inhibition” value was -41.4% (inactive).

For the molecule `COc1ccc(NC(=O)N2CCC3(CC2)OCCO3)c(OC)c1`, the “activity, negative = inhibition” value was 18.8% (inactive).

On to `CC[N+]1(C)CCCC(OC(=O)C(O)(c2ccccc2)c2ccccc2)C1` (centres undefined), for which the activity, negative = inhibition entry was “inactive”.

For `COc1cc(C(c2c(O)c3ccccc3oc2=O)c2c(C)n(C)n(-c3ccccc3)c2=O)ccc1O` (centres undefined), the Potency is 44.7 µM (active).

In the case of `CC(C)(O)c1[se]c2ccccc2c1I`, the “activity, negative = inhibition” value is -25.9% (inactive).

As for `O=c1c2ccccc2nc(-c2ccc(Cl)cc2Cl)n1-c1ccncc1`, the activity, negative = inhibition is -5.79% [at 59 µM] (inactive).

For `C=CCN(CC=C)C(=O)Nc1ccc(OCC)cc1`, the “activity, negative = inhibition” value was 17.5% (inactive).

With `Cc1nc2ccc(N3CCN(C)CC3)cc2nc1C`, the “activity, negative = inhibition” value was 14.8% (inactive).

With `C[C@H]1CC[C@@]2(NC1)O[C@@H]1C[C@H]3[C@@H]4CC=C5C[C@@H](O)CC[C@]5(C)[C@@H]4CC[C@]3(C)[C@@H]1[C@@H]2C`, the activity, negative = inhibition was 18.8% [at 21.5 µM] (inactive).

With `Cc1noc(C)c1CSc1nc2cc(S(=O)(=O)N3CCOCC3)ccc2o1`, the Potency was 3.16 µM (active).

In the case of `O=C(CCNS(=O)(=O)c1ccccc1)Nc1ccc(Cl)cc1C(=O)c1ccccc1`, the “activity, negative = inhibition” value is 21.4% [at 59 µM] (inactive).

In the case of `CNCC[C@H](Oc1ccc(C(F)(F)F)cc1)c1ccccc1`, the activity, negative = inhibition was 4.7% [at 21.5 µM] (inactive) and 32.2% [at 12.7 µM] (inactive).
